Bioassay records from PubChem BioAssay.
Rows were chosen to be rich in hits. Some 0.96% of all compounds tested hit in one or more screens of this group.
TRPML1 blocker: qHTS for Inhibitors of the Human Mucolipin Transient Receptor Potential 1 (TRPML1); AID 624415, 2012; TRPML1-inducible cells, Ca2+ dye fluorescence, FDSS; hits give low values; inhibition of EC80 agonist-evoked calcium signal; activity change, negative = inhibition, % (no concentration beside the values); 390,000 compounds, 0.02% hits; Mucolipin-1 (Homo sapiens), Q9GZU1; in the data active = activity change below about -50%; inconclusive = between about -30% and that limit;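 also: stimulus is agonist 54-4 at its EC80 concentration; % is scaled to controls: 0 for no effect and ±100 for the full control effect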
Target sequence (Q9GZU1 whole entry, looked up): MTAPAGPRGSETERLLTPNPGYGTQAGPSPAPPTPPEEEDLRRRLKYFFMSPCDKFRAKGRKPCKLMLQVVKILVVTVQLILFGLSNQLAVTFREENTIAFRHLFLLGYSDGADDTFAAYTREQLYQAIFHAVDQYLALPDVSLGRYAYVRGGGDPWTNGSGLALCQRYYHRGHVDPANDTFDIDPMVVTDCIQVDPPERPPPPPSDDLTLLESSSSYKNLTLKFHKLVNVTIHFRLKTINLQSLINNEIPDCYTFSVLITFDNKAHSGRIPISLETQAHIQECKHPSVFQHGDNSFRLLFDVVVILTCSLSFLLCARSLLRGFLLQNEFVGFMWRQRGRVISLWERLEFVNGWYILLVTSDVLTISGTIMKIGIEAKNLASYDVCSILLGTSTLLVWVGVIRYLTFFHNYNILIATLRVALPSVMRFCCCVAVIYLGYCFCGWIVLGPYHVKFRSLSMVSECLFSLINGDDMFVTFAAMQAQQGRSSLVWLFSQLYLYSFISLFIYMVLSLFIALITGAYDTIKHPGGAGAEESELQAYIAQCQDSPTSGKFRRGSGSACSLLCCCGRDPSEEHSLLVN
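TRPML1-DL cells, Tet-induced overnight (~16 h, 37 °C) at 1,500 cells/well, were loaded with Ca8 no-wash dye plus quencher for 45-90 min at room temperature. Compounds were pinned during FDSS kinetic reading; agonist 54-4 at EC80 (4 uM final) then added.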
TRPV1 potentiator: HTS Assay for Compounds that Act as Potentiators of the Vanilloid Receptor 1; TRPV1-expressing cells, Fluo-8 calcium influx, capsaicin EC20 potentiation; potentiation, % at 8.33 µM; 320,000 compounds, 0.02% hits; Transient receptor potential cation channel subfamily V member 1 (Homo sapiens), Q8NER1; AID 540277, 2011; in the data active = potentiation above about 80%; inconclusive = between about 30% and that limit; also: 0% is about no effect
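Cells expressing TRPV1 were dye-loaded with Fluo-8 and read kinetically: 10 s baseline, 3 min after compound (agonist portion), then 2 min after EC20 capsaicin (allosteric enhancer portion). Calcium-bound dye fluorescence at 480/520 nm.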
TRPV1 ag: HTS Assay for Compounds that Act as Agonists of the Vanilloid Receptor 1; Transient receptor potential cation channel subfamily V member 1 (Homo sapiens), Q8NER1; activation, % at 8.33 µM; TRPV1-expressing cells, Fluo-8 calcium influx, agonist mode; 320,000 compounds, 0.19% hits; in the data active = activation above about 80%; inconclusive = between about 30% and that limit; also: 0% is about no effect
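Cells expressing TRPV1 were dye-loaded with Fluo-8 and read kinetically: 10 s baseline, 3 min after compound (agonist portion), then 2 min after EC20 capsaicin (allosteric enhancer portion). Calcium-bound dye fluorescence at 480/520 nm.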
TRHR ag: qHTS for Small Molecule Agonists and Allosteric Enhancers of Human TRH Receptor: Primary Screen for Agonists | Thyrotropin-releasing hormone receptor (Homo sapiens), P34981 | TRHR cells, calcium flux fluo-8, FDSS agonist mode | activation, % at 2 µM | 360,000 compounds, 0.18% hits | AID 493084, 2011; in the data active = activation above about 30%; also: 0% is about no effect
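Agonist-mode FDSS calcium read (Ex 480/Em 530, 1 s cycles) in 1536-well TRHR cells with fluo-8 dye, after 10-cycle baseline and 23 nL compound addition; TRH at EC20 (10 nM final) added afterwards for the enhancer phase.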
TRPML1 agonist: qHTS for Agonists of the Human Mucolipin Transient Receptor Potential 1 (TRPML1) | Mucolipin-1 (Homo sapiens), Q9GZU1 | TRPML1-expressing cells, Ca2+ dye fluorescence, FDSS | activation, % (concentration not given with the values) | 410,000 compounds, 0.12% hits; in the data active = activation above about 50%; inconclusive = mostly about 30% to 49%; also: 0% is about no effect
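Tet-induced TRPML1-DL cells, 1,500 per well, cultured overnight, were loaded with a no-wash Ca2+ dye for 45–90 min. Calcium fluorescence was recorded on the FDSS for 110 s after compound addition, before the EC80 agonist (4 uM 54-4) was added.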
TRHR enhancer: qHTS for Small Molecule Agonists and Allosteric Enhancers of Human TRH Receptor: Primary Screen for Enhancers; TRHR cells, fluo-8 calcium fluorescence, EC20 TRH enhancement; 360,000 compounds, 0.66% hits; Thyrotropin-releasing hormone receptor (Homo sapiens), P34981; enhancement, % at 2 µM; in the data active = enhancement above about 30%; also: 0% is about no effect
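Enhancer read-out: after compound pinning and an initial kinetic agonist-mode read, an EC20 of TRH (10 nM final) was injected and fluo-8 calcium signal (Ex 480/Em 530) followed at 1 s/cycle for 100 cycles in TRHR-expressing cells.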
* marks the source's active call; other numbers are inactive results; ? = inconclusive; / = not tested or not shown.

SMILES	TRPML1 blocker	TRPV1 potentiator	TRPV1 ag	TRHR ag	TRPML1 agonist	TRHR enhancer
CCc1sc(-c2cc3cccc(OC)c3oc2=O)nc1-c1cc(C)ccc1C	/	/	/	/	0.3	/
CCc1ccc2[nH]c(=O)c(CN(Cc3cccs3)Cc3nnnn3Cc3ccccc3)cc2c1	/	/	/	/	0.3	/
COc1cccc(NS(=O)(=O)c2ccc(Br)s2)c1	19.2	3.4	89.2*	-0.3	2.0	3.9
CC(=O)Nc1ccc(C(=O)NNC(=O)c2cc([N+](=O)[O-])cc([N+](=O)[O-])c2)cc1	2.0	-1.9	0.7	0.5	-0.7	-6.1
CN(C)S(=O)(=O)N1CCN(c2ccccc2Cl)CC1	-15.0	-9.5	8.6	-0.5	0.3	-0.6
Cc1nn(CCCC(=O)NCc2ccc(F)cc2)c(C)c1[N+](=O)[O-]	-11.9	17.2	-5.3	-1.1	2.0	30.4*
CCCCCCCCCC[n+]1cc(Br)cc(Br)c1	/	/	/	/	-0.3	/
Cc1ccc(N=C(NO)c2cnccc2C(F)(F)F)c(C)c1	-3.6	-23.3	11.6	-0.3	0.1	32.0*
CCCCCCC(=O)Nc1ccc(C(=O)N/N=C/c2cccnc2)cc1	-1.8	13.4	85.7*	0.2	-0.4	-0.9
CCOc1cc(C2C3=C(CCCC3=O)Nc3ccc4ncccc4c32)ccc1O (stereo not given)	-9.7	20.0	0.6	-0.2	2.4	-1.0
Cc1ccc(Nc2ncnc3sc(C)c(C)c23)cc1	28.4	-9.1	87.0*	-0.1	2.3	5.6
CC(C(=O)Nc1cccc([N+](=O)[O-])c1)[n+]1ccccc1 (stereo not given)	-20.7	1.5	1.2	0.5	-0.4	31.3*
Fc1ccccc1OCCn1c(=S)[nH]c2ccccc21	22.3	-2.0	18.4	0.0	1.7	37.3*
CCSc1nnc2nc(C)cc(C)n12	-10.1	-4.0	3.3	-0.2	0.5	19.4
CCN(CC)/[N+]([O-])=N/Oc1ccc([N+](=O)[O-])cc1[N+](=O)[O-]	20.0	/	/	/	1.0	/
CCOc1ccc(S(=O)(=O)N2CN(c3cccc(C(C)=O)c3)c3nc4ccccc4nc32)cc1	-20.7	/	/	/	64.0*	/
CCN(Cc1cccs1)C(=O)CN1C(=O)NC2(CCCc3ccccc32)C1=O (stereo not given)	-3.6	21.9	-1.3	-0.1	-0.2	8.6
COc1ccc(N2CCN(C3CCCCC3NS(=O)(=O)c3ccc(Cl)cc3)CC2)cc1 (stereo not given)	-16.7	25.3	4.7	8.9	62.7*	-3.2
Cc1cccc(CCNC(=O)CN(C)S(=O)(=O)c2ccc3c(c2)c(=O)n(C)c(=O)n3C)c1	-1.9	?	-0.2	-0.4	-0.4	-6.9
Nc1nc(NCc2ccccc2Cl)c2[nH]cnc2n1	/	/	/	/	-0.8	/
Cc1nc2cc(-c3cccc(F)c3)nn2c(N2CCN(C(=O)c3ccco3)CC2)c1C	16.1	-20.1	81.2*	-0.7	-0.6	-8.2
C/C=C(\NNC(C)=O)c1ccc(O)cc1	/	/	/	/	-1.3	/
CC(C)(C)c1ccc(/C=C/C(=O)Nc2ccncc2)cc1	12.6	-3.6	96.2*	0.1	1.5	3.8
CC[n+]1ccccc1/C=C/c1ccc(N(C)C)cc1	-3.2	-1.1	-2.9	5.0	4.8	0.8
CCCCN(CCCC)c1ccc(/C=C2\C=Cc3ccccc32)cc1	/	/	/	/	-0.2	/
CCCCCCc1cc2cc(-c3nnc(-c4ccccc4OC)o3)c(=O)oc2cc1O	-25.6	17.5	?	147.5*	?	-13.7
Cc1ccc2oc(=O)n(CC(=O)OCCC(C)C)c2c1	6.7	-15.1	22.3	-0.6	2.4	35.2*
CCc1cc2c(cc3c(=O)n(CC(=O)NC4CCCCC4)ncn32)s1	-1.6	/	/	-0.2	0.2	43.6*
Cc1cccc(S(=O)(=O)NC2CCN(C#N)C2)c1 (stereo not given)	/	/	/	1.7	/	2.8
